# Reference: ChEMBL document CHEMBL1961873, “Compounds: GSK PKIS; Assays: Nanosyn kinase panel” (2012)
# “And” between values parts separate entries of the source, which are not always exact repeats. Identical values can stand only once.
# How the values were obtained:
# [1] = target: CDK3/Cyclin E (Homo sapiens) (UniProt P24864+Q00526); settings: at 1 µM;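 note: each figure is a mean percent inhibition of the CDK3/cyclin E complex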
# [2] = target: Cyclin-dependent kinase 4 (Homo sapiens) (UniProt P11802); settings: at 0.1 µM
# Cyclin-dependent kinase 4 (Homo sapiens), sequence (P11802 whole entry): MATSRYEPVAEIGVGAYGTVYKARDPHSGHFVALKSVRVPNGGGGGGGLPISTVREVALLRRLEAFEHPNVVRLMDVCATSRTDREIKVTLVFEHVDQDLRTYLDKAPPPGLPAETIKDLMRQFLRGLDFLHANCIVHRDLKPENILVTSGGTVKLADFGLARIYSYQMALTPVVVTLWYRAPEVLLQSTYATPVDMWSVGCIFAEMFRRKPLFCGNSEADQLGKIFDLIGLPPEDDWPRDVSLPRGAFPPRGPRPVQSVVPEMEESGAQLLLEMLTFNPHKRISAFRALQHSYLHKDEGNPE
# [3] = target: Cyclin-dependent kinase 4 (Homo sapiens) (UniProt P11802); settings: at 1 µM
# [4] = target: Cyclin-dependent kinase 5 (Homo sapiens) (UniProt Q00535); settings: at 0.1 µM
# Cyclin-dependent kinase 5 (Homo sapiens), sequence (Q00535 whole entry, looked up): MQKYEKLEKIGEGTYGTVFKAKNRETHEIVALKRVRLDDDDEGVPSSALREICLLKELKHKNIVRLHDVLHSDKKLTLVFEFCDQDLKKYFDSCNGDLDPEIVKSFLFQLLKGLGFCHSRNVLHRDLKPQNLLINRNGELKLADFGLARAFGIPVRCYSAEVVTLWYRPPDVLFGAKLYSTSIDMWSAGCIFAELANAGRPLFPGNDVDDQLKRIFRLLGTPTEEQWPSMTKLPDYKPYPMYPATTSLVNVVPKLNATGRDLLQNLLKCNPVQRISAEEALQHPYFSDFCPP
# [5] = target: Cyclin-dependent kinase 5 (Homo sapiens) (UniProt Q00535); settings: at 1 µM
# [6] = target: Cyclin-dependent kinase 6 (Homo sapiens) (UniProt Q00534); settings: at 0.1 µM
# Cyclin-dependent kinase 6 (Homo sapiens), sequence (Q00534 whole entry): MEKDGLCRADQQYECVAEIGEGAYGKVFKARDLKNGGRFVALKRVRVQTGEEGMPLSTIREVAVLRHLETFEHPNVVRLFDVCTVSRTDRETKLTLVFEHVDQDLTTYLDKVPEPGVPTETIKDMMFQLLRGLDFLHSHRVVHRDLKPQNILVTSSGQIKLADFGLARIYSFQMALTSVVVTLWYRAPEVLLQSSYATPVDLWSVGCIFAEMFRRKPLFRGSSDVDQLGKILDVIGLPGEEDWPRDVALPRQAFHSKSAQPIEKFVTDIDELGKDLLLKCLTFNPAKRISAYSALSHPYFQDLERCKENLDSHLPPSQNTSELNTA
# [7] = target: Cyclin-dependent kinase 6 (Homo sapiens) (UniProt Q00534); settings: at 1 µM
# [8] = target: Dual specificity protein kinase CLK2 (Homo sapiens) (UniProt P49760); settings: at 0.1 µM
# Dual specificity protein kinase CLK2 (Homo sapiens), sequence (P49760 whole entry, looked up): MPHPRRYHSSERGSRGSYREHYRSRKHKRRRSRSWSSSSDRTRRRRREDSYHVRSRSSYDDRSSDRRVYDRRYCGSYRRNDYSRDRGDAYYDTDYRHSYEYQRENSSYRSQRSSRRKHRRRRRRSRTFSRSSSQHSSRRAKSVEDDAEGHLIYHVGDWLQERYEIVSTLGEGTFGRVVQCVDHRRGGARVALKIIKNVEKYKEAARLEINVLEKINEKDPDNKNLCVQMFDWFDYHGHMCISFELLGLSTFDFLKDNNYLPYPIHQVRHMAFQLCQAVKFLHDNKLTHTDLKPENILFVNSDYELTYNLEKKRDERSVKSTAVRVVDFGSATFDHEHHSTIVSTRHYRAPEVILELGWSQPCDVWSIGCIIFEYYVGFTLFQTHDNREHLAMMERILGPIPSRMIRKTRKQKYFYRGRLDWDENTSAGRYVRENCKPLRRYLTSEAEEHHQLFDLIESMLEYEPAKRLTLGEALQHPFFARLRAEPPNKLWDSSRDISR
# [9] = target: Dual specificity protein kinase CLK2 (Homo sapiens) (UniProt P49760); settings: at 1 µM
# [10] = target: Dual specificity protein kinase CLK3 (Homo sapiens) (UniProt P49761); settings: at 0.1 µM
# Dual specificity protein kinase CLK3 (Homo sapiens), sequence (P49761 whole entry, looked up): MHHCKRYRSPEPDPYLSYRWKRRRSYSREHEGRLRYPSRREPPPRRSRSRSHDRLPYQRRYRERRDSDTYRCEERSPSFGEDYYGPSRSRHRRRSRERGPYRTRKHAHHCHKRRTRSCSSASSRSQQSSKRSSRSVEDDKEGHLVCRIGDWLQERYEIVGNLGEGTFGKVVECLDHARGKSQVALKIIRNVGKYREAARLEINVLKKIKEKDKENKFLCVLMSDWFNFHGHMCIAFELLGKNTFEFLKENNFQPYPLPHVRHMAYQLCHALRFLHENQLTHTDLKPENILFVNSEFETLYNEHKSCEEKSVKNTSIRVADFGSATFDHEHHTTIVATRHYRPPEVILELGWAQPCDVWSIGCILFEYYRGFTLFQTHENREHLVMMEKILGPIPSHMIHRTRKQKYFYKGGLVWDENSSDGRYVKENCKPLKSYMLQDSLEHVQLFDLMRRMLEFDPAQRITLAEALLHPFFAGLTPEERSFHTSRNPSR
# CDK3/Cyclin E (Homo sapiens), sequence (P24864 whole entry, looked up): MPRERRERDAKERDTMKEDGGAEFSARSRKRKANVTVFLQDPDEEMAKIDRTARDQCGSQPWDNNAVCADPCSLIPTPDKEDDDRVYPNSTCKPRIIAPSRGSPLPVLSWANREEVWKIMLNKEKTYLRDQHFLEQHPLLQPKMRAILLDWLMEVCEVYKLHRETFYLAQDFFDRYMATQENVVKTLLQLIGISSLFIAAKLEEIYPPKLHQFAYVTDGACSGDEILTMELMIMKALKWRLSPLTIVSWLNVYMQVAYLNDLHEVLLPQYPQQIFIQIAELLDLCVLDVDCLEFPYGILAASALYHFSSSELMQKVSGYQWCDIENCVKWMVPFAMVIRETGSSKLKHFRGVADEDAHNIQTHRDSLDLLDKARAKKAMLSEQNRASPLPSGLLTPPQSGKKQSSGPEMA
# CDK3/Cyclin E (Homo sapiens), sequence (Q00526 whole entry, looked up): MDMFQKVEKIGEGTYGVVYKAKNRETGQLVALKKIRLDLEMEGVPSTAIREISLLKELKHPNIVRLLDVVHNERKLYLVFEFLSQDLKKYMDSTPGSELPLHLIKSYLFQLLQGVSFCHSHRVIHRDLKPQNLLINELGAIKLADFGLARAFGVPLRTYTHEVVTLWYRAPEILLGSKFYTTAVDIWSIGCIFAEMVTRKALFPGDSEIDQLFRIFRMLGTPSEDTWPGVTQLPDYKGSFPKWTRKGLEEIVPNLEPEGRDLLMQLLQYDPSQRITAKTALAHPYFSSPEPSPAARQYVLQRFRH
SMILES,inhibition [1],inhibition [2],inhibition [3],inhibition [4],inhibition [5],inhibition [6],inhibition [7],inhibition [8],inhibition [9],inhibition [10]
COc1ccc2ncn(-c3cc(O[C@H](C)c4ccccc4C(F)(F)F)c(C(N)=O)s3)c2c1,-1.57%,0.47%,2.89%,0.13%,1.21%,-4.17%,-1.08%,0.34%,5.08%,-0.05%
COc1cc(N2CCN(C(C)C)CC2)ccc1Nc1nc(Nc2cccc3ncccc23)c2cc[nH]c2n1,-2.06%,-0.07%,1.11%,1.69%,4.66%,1.04%,8.48%,4.18%,20.7%,-0.15%
O=C(O[C@H]1CN[C@H](C#Cc2cc3ncnc(Nc4ccc5c(ccn5Cc5cc(F)ccc5F)c4)c3s2)C1)N1CCOCC1,-2.16%,2.17%,1.93%,1.09%,0.14%,-1.14%,1.5%,1.29%,0.52%,1.27%
COc1ccccc1-c1cc(/C=C2\C(=O)Nc3ncc(Br)cc32)cc(Br)c1O,1.11%,5.08%,7.62%,4.84%,4.91%,1.08%,6.64%,1.63%,5.09%,2.35%
Nc1ncnc2occ(-c3ccc(NC(=O)Nc4cc(C(F)(F)F)ccc4F)cc3)c12,26.3% and 17%,2.18% and -1.12%,7.72% and 1.95%,2.15% and 1.3%,10.4% and 4.77%,2.49% and -1.62%,6.94% and -0.12%,-0.16% and 0.05%,2.32% and 0.92%,-0.08% and 0.74%
N#Cc1ccc2c(-c3ccnc(NC4CC4)n3)c(-c3ccc(F)cc3)nn2c1,-1.23%,-0.21%,1.61%,-0.1%,-0.13%,-1.07%,2.32%,-0.43%,-1.71%,-0.22%
Cc1cc(O)cc(C)c1/C=C/c1cncc(C(=O)OC(C)(C)C)c1,1.16%,2.59%,3.59%,0.74%,2.53%,3.38%,5.01%,0.65%,0.81%,3.45%
NS(=O)(=O)c1ccc(N/N=C2\C(=O)Nc3cccc(CCc4ccncc4)c32)cc1,63.6%,14%,29.4%,19.4%,38.5%,36.6%,56.2%,0.9%,4.17%,0.97%
NS(=O)(=O)c1ccc(N/N=C2\C(=O)Nc3ccc(C(=O)NCc4ccncc4)cc32)cc1,96.3%,14%,52.3%,47.7%,79.1%,8.64%,58.6%,2.87%,36.8%,1.92%
Nc1nonc1-c1nc2cnccc2n1C1CC1,4.03% and 3.32%,1.99% and -2.13%,2.95% and -0.61%,3.26% and -1.62%,16.6% and 12.1%,0.11% and -4.39%,1.22% and -0.23%,0.67% and 3.19%,17% and 19%,1.8% and -2.05%
Cc1nnc(-c2cccc(-c3ccc(C(=O)NCC4CC4)cc3)c2)o1,-0.73%,1.46%,2.47%,0.47%,1.45%,2.21%,4.2%,1.61%,1.14%,2.84%
CC1=C(C(=O)Nc2ccc3[nH]ncc3c2)C(c2ccc(F)cc2)N=C(c2ccc(C(F)(F)F)nc2)N1 (stereo not given),1.96%,2.27%,2.07%,0.56%,0.43%,2.17%,1.9%,0.46%,-0.11%,1.34%
CN(C)CCNC(=O)Nc1ccc(N(C)c2ccnc(Nc3ccc(CS(C)(=O)=O)cc3)n2)cc1,0.2%,3.81%,4.81%,0.85%,2.57%,0.28%,4.3%,0.9%,3.79%,2.16%
O=C(O[C@H]1CN[C@H](C#Cc2cc3ncnc(Nc4ccc(OCc5cccc(F)c5)c(Cl)c4)c3s2)C1)N1CCOCC1,-3.23%,2.11%,2.33%,0.49%,-0.57%,1.23%,-0.42%,-0.15%,-0.4%,2.68%
O=C(O[C@H]1CN[C@H](C#Cc2cc3ncnc(Nc4ccc5c(cnn5Cc5ccccc5)c4)c3s2)C1)N1CCOCC1,-1.05%,0.36%,3.2%,2.53%,3.35%,-1.23%,0.26%,-1.51%,-0.74%,-0.96%
COc1ccc(-c2nn3ncccc3c2-c2ccnc(Nc3ccc(F)c(F)c3)n2)cc1,0.42%,0.25%,1.71%,0.48%,1.15%,5.13%,3.48%,-1.03%,0.41%,2.08%

SMILES,inhibition [1],inhibition [2],inhibition [3],inhibition [4],inhibition [5],inhibition [6],inhibition [7],inhibition [8],inhibition [9],inhibition [10]
CN1CCN(Cc2ccc(-c3cc4ncnc(Nc5ccc(OCc6cccc(F)c6)c(Cl)c5)c4s3)o2)CC1,-0.88% and -0.53%,0.41% and 3.55%,4.82% and 8.07%,1.3% and 1.22%,2.71% and 2.36%,-3.55% and 3.09%,-1.42% and 9.4%,-0.35% and 2.37%,-0.11% and 1.21%,-0.14% and 1.15%
N#Cc1cccc(Nc2ncc(-c3ccccc3)o2)c1,40.2%,3.86%,26.7%,4.45%,30.5%,21.9%,63%,1.44%,9.1%,1.7%
Fc1ccc(Nc2nccc(-c3c(-c4ccc(C(F)(F)F)cc4)nn4ncccc34)n2)cc1F,-0.37%,2.28%,2.36%,0.28%,0.64%,1.44%,1.37%,2.15%,1.63%,2.2%
CN1CCC(C(=O)Nc2n[nH]c3nc(-c4ccc(O)cc4)c(Br)cc23)CC1,56.1% and 53.4%,48% and 51.8%,76.6% and 78.3%,0.17% and 1.86%,13.3% and 11.5%,36.9% and 34.2%,76.5% and 74%,2.03% and 1.85%,3.04% and 2.87%,-1.53% and 0.88%
COc1cccc(Nc2nccc(-c3cnn4ncccc34)n2)c1,91.4%,56.5%,76.9%,59.3%,78%,49.5%,80.5%,93.9%,98.2%,23.2%
CS(=O)(=O)Nc1ccc(-c2ccc3c(NC(=O)C4CC4)n[nH]c3c2)cc1,6.25%,2.19%,6.78%,0.45%,1.18%,7.5%,36.3%,0.87%,3.05%,1.51%
Fc1cccc(COc2ccc(Nc3ncncc3C#Cc3ccccc3)cc2Cl)c1,-2.37%,2.27%,2.61%,1.02%,1.31%,3.3%,2.89%,1.45%,2.09%,2.41%
Cn1c(-c2nonc2N)nc2cnccc21,2.12%,1.95%,3.9%,1.09%,7.18%,-4.08%,1.64%,2.9%,10.3%,1%
CNC(=O)c1cncc(/C=C/c2ccccc2C)c1,0.23%,1.9%,7.47%,4.11%,10.4%,3.69%,4.46%,2.83%,2.46%,1.79%
O=C1Nc2ccccc2/C1=C1\CCc2cc(O)ccc21,2.91%,3.57%,7.74%,1.5%,7.54%,3.57%,30.5%,2.81%,13.6%,1.61%
Cc1cc(O)cc(C)c1/C=C/c1cncc(C(N)=O)c1,1.41%,2.84%,3.26%,0.63%,1.61%,3.58%,4.03%,-0.7%,2.41%,1.21%
COc1ccc(Nc2ncc(-c3ccccc3)o2)cc1OC,22.2%,5.15%,14%,11.1%,45.7%,-1.71%,23.4%,0.23%,5.9%,2%
COc1cc(N2CCN(C(C)C)CC2)ccc1Nc1nc(Nc2cccc(F)c2C(=O)O)c2cc[nH]c2n1,-1.26%,2.63%,2.75%,1.71%,2.09%,5.01%,4.74%,5.61%,41%,3.73%
CS(=O)(=O)CCNCc1ccc(-c2ccc3ncnc(Nc4ccc(OCc5ccccc5)cc4)c3c2)o1,-0.81%,1.16%,2.98%,0.58%,2.07%,-1.55%,1.12%,0.03%,0.73%,0.41%
CN1CCC(n2cnc(-c3ccc(F)cc3)c2-c2ccnc(NCCO)n2)CC1,-0.43%,2.07%,2.04%,0.67%,0.7%,3.75%,2.73%,1.02%,2.41%,3.29%
